# Data as given in PubChem BioAssay (EPA / NIEHS).
# Results filed as inconclusive are left out. Activity calls are given as the source filed them. Rule for the calls: active = hit-call score of the fitted dose curve at least 0.9, where 1 is the maximum; inconclusive = response in the unintended direction; inactive = score below 0.9.
# Experiments:
# [1] = molecular target: Estrogen receptor (Homo sapiens) (UniProt P03372); assay: OT_ER_ERaERa_1440: Odyssey Thera (OT) 24-hour HEK293T Protein-Complementation Assay for Estrogen Receptor-alpha/-alpha Homodimer (AID 2283349);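 note: hits raise fluorescence above DMSO for agonists and antagonists alike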
# Chain of Estrogen receptor (Homo sapiens) (P03372 whole entry, looked up, the tested form may be a part): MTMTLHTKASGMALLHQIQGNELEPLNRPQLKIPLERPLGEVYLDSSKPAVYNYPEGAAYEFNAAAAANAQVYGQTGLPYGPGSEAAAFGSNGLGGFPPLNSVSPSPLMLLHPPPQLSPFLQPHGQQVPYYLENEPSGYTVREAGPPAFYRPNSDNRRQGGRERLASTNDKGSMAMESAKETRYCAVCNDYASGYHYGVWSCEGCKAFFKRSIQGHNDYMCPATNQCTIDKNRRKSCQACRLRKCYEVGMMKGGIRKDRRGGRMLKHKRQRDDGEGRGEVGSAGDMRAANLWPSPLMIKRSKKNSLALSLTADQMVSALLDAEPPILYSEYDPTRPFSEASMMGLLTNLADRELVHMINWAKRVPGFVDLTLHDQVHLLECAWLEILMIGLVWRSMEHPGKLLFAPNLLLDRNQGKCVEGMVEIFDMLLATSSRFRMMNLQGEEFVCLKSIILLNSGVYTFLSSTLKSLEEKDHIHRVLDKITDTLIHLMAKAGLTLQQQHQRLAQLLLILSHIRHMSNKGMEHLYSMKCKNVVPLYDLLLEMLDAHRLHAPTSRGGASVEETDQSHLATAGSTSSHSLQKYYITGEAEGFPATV
# In short: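 HEK293T cells stably expressing the human ER alpha ligand-binding domain (aa 310-547) as a homodimer PCA were dosed for 24 hours. Fluorescence intensity was read by laser scanning cytometry, and gain of signal was fitted relative to DMSO vehicle.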
# [2] = molecular target: T1, Estrogen receptor (Homo sapiens) + Estrogen receptor beta (Homo sapiens) (UniProt P03372+Q92731); assay: OT_ER_ERaERb_0480: Odyssey Thera (OT) 8-hour HEK293T Protein-Complementation Assay for Estrogen Receptor-alpha/-beta Heterodimer (AID 2283352)
# T1 sequence (P03372 whole entry, looked up, the tested form may be a part): as above
# T1 sequence (Q92731 whole entry, looked up, the tested form may be a part): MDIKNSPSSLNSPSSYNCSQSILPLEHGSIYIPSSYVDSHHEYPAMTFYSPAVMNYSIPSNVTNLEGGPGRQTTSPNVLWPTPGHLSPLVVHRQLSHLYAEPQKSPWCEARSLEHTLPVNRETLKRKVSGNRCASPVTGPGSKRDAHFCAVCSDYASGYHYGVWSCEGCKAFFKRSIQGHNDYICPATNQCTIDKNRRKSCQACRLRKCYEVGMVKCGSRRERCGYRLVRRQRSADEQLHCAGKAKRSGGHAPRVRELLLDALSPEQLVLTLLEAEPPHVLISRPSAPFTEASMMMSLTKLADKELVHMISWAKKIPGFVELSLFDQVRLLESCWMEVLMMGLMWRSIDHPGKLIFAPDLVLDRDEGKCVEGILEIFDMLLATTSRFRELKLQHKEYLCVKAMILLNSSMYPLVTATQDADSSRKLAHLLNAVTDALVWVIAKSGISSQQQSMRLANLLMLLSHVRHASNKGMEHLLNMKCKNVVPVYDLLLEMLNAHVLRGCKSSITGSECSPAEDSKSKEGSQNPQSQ
# In short: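 Fluorescence intensity readout from a protein-fragment complementation reporter in HEK293T; ER-alpha/ER-beta LBD heterodimer. Dosing 8 h. Gain-of-signal fit relative to DMSO negative control; laser scanning cytometry of whole-well cell population.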
# [3] = molecular target: Androgen Receptor/SRC-1 Co-activator, AR (gene 367) (UniProt P10275); assay: OT_AR_ARSRC1_0480: Odyssey Thera (OT) 8-hour HEK293T Protein-Complementation Assay for Androgen Receptor/SRC-1 Co-activator (AID 2283354);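 note: hits raise the complementation signal above DMSO so AC50 marks enhancers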
# Chain of Androgen Receptor/SRC-1 Co-activator, AR (gene 367) (P10275 whole entry, looked up, the tested form may be a part): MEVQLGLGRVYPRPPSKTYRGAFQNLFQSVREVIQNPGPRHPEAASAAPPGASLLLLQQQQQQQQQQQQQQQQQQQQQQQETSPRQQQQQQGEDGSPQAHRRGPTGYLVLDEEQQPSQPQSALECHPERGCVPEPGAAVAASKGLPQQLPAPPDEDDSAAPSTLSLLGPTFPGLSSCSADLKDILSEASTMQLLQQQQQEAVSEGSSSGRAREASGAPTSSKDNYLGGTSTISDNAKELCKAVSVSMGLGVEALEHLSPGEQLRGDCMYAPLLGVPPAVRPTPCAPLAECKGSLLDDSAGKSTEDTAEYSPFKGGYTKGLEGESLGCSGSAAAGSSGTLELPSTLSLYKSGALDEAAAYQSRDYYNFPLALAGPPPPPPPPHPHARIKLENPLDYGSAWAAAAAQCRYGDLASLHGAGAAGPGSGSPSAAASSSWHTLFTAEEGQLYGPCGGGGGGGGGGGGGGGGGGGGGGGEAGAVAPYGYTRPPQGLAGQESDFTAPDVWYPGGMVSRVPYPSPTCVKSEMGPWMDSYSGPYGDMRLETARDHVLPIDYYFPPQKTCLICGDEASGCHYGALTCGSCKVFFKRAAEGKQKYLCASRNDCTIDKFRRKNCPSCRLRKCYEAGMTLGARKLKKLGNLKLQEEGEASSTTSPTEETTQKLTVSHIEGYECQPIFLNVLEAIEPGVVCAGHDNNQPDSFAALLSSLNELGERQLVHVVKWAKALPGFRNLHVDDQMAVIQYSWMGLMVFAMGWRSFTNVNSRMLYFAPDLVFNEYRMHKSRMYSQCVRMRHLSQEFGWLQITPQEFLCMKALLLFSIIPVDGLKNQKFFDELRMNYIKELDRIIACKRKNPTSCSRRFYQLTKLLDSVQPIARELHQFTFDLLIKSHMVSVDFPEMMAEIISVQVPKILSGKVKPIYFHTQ
# In short: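 HEK293T cells stably expressing AR and SRC-1 fused to Venus YFP fragments, imaged 8 h after dosing. Complementation fluorescence scored as nuclear/cytoplasmic ratio at 488 nm in at least 400 cells per image; gain fitted versus DMSO.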
# [4] = molecular target: T1, Estrogen receptor (Homo sapiens) + Estrogen receptor beta (Homo sapiens); assay: OT_ER_ERaERb_1440: Odyssey Thera (OT) 24-hour HEK293T Protein-Complementation Assay for Estrogen Receptor-alpha/-beta Homodimer (AID 2283356);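 note: heteromer of ER alpha and ER beta binding domains; hits raise reporter fluorescence and both agonists and antagonists give an increase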
# In short: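 Readout: mean fluorescence intensity in nucleus (agonists) or nucleus plus cytoplasm (antagonists), read by laser scanning cytometer after 24 h compound exposure of HEK293T cells carrying ERα/ERβ LBD fragment-complementation constructs; DMSO baseline.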
# [5] = molecular target: Estrogen receptor beta (Homo sapiens) (UniProt Q92731); assay: OT_ER_ERbERb_0480: Odyssey Thera (OT) 8-hour HEK293T Protein-Complementation Assay for Estrogen Receptor-beta/-beta Homodimer (AID 2283357);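 note: active means signal gain over DMSO baseline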
# Chain of Estrogen receptor beta (Homo sapiens) (Q92731 whole entry, looked up, the tested form may be a part): as the sequence (Q92731 whole entry, looked up, the tested form may be a part) above
# In short: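 Fluorescence intensity, nuclear for agonists and nuclear plus cytoplasmic for antagonists, was quantified by laser scanning cytometry versus vehicle after 8 h treatment. The cells were HEK293T stably carrying ER beta LBD fragment-complementation partners.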
# [6] = molecular target: bovine Estrogen Receptor (ER), ESR1 (gene 407238) (UniProt P49884); assay: NVS_NR_bER: NovaScreen (NVS) Nuclear Receptor Binding Assay for bovine Estrogen Receptor (ER) (AID 2283345);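 note: actives lower the bound radioligand count which means they displace the ER ligand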
# In short: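 Scintillation counting of displaced radioligand gave the readout; bovine uterine membrane extract supplied the receptor. Measured 18 h post-dose, normalized to DMSO baseline. Single 25 uM duplicate screen preceded concentration-response follow-up.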
# [7] = molecular target: human Peroxisome Proliferator-activated Receptor alpha (PPARa), PPARA (gene 5465) (UniProt Q07869); assay: NVS_NR_hPPARa: NovaScreen (NVS) Nuclear Receptor Binding Assay for human Peroxisome Proliferator-activated Receptor alpha (PPARa) (AID 2283359);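 note: activity means loss of TR-FRET signal versus DMSO baseline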
# Chain of human Peroxisome Proliferator-activated Receptor alpha (PPARa), PPARA (gene 5465) (Q07869 whole entry, looked up): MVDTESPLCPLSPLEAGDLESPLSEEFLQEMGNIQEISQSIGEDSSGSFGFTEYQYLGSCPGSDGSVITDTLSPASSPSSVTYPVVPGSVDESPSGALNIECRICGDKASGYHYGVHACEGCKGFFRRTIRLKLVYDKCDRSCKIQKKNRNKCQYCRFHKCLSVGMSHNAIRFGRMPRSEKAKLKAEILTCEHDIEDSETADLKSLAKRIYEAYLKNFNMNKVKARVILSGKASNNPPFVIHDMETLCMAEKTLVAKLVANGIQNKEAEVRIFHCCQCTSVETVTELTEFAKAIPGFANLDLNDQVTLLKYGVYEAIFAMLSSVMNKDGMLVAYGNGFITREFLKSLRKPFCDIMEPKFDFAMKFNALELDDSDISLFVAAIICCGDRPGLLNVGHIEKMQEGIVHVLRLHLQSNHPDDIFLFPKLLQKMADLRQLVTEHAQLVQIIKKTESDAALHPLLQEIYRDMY
# In short: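 Cell-free TR-FRET binding assay with extracted PPARα protein, read 1 h after dosing. Primary screen in duplicate at 25 uM, with actives retested in concentration series. Loss of signal versus DMSO.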
# [8] = molecular target: Androgen Receptor/SRC-1 Co-activator, AR (gene 367) (UniProt P10275); assay: OT_AR_ARSRC1_0960: Odyssey Thera (OT) 16-hour HEK293T Protein-Complementation Assay for Androgen Receptor/SRC-1 Co-activator (AID 2283353);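 note: actives raise the signal above DMSO so potency reflects increased AR and SRC-1 complex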
# In short: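 HEK293T cells stably expressing AR and SRC-1 fused to split Venus YFP fragments via (Gly4Ser)2 linkers were dosed for 16 h. Nuclear/cytoplasmic fluorescence ratio at 488 nm, ≥400 cells per image, fitted for gain of signal versus DMSO.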
# [9] = system: guinea pig Histamine Receptor (H2), gene 100729734; assay: NVS_GPCR_gH2: NovaScreen (NVS) G Protein-Coupled Receptor Assay for guinea pig Histamine Receptor (H2) (AID 2283342)
# In short: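 Radioligand displacement on guinea pig striatal membranes, 1 h after dosing, filter-based scintillation counting; loss of signal versus DMSO. Single-point screen at 25 uM in duplicate, then concentration-response up to 50 uM.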
# [10] = system: NCBI gene 100848466; assay: NVS_NR_bPR: NovaScreen (NVS) Nuclear Receptor Binding Assay for bovine Progextron Receptor (PR) (AID 2283343);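 note: actives lower bound radioligand signal below DMSO meaning displacement of the label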
# In short: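 Bovine uterine membrane preparation; radioligand displacement read by scintillation counting 18 h after dosing. Primary screen single concentration, 25 uM, in duplicate; actives followed up in concentration series. Signal loss versus DMSO baseline.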
# [11] = molecular target: chimpanzee Androgen Receptor (AR), AR (gene 747460) (UniProt O97775); assay: NVS_NR_cAR: NovaScreen (NVS) Nuclear Receptor Binding Assay for chimpanzee Androgen Receptor (AR) (AID 2283346);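 note: radioligand displacement from AR measured by scintillation counting in a cell-free assay; a loss of bound radioligand signal versus DMSO counts as binding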
# Chain of chimpanzee Androgen Receptor (AR), AR (gene 747460) (O97775 whole entry, looked up): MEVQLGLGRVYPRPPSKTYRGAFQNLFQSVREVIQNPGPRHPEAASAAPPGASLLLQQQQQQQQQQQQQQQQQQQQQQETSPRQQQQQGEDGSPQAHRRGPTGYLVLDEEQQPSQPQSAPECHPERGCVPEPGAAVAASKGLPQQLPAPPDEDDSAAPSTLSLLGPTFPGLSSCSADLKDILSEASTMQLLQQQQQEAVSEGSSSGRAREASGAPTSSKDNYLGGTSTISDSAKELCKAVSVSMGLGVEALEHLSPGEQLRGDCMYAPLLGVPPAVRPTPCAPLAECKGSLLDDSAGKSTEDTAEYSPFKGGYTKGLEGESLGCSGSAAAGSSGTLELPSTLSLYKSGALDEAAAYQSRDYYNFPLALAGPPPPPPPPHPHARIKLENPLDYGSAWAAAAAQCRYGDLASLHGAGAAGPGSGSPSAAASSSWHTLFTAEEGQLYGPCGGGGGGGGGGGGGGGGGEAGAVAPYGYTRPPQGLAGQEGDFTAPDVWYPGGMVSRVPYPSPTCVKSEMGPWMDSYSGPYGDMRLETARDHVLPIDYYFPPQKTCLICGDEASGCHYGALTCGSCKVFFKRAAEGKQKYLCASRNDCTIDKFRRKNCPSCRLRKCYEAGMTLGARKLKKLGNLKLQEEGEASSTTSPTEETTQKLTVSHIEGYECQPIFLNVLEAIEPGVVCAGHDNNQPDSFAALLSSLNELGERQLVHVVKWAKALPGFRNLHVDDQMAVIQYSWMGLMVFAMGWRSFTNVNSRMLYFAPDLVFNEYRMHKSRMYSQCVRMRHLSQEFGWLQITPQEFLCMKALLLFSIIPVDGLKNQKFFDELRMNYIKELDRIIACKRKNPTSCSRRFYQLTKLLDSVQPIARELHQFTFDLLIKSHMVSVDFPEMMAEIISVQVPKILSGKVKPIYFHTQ
# In short: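 Radioligand binding to chimpanzee AR expressed in Sf9/Sf21 cells, cell-free, measured 72 h after dosing by lysate-based scintillation counting. Loss of signal vs DMSO; initial duplicate screen at 25 uM, actives retested in concentration series.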
# [12] = molecular target: Estrogen receptor (Homo sapiens) (UniProt P03372); assay: NVS_NR_hER: NovaScreen (NVS) Nuclear Receptor Binding Assay for human Estrogen Receptor (ER) (AID 2283348)
# In short: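 Radioligand competitive displacement binding to estrogen receptor from MCF7 extract, cell-free; 18 h after dosing, scintillation read-out. Primary screen in duplicate at 25 uM; actives followed up in concentration series; loss of signal vs DMSO.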
# [13] = molecular target: rat Mineralocorticoid Receptor (MR), Nr3c2 (gene 25672) (UniProt P22199); assay: NVS_NR_rMR: NovaScreen (NVS) Nuclear Receptor Binding Assay for rat Mineralocorticoid Receptor (MR) (AID 2283355)
# In short: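 Cell-free radioligand binding to mineralocorticoid receptor from adrenalectomized rat brain supernatant, scintillation counting after 24 h. Primary screen in duplicate at 25 uM; actives retested in concentration series. Loss of specific binding versus DMSO.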
# [14] = molecular target: PGR (gene 5241) (UniProt P06401); assay: NVS_NR_hPR: NovaScreen (NVS) Nuclear Receptor Binding Assay for human Progestron Receptor (PR) (AID 2283360);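 note: active means loss of bound radioligand signal versus DMSO baseline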
# In short: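 T47D lysate; tritiated or iodinated radioligand; scintillation count at 18 h. DMSO = negative control/baseline. Primary: 25 uM, duplicate. Secondary: concentration series for actives.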
# [15] = molecular target: human Thyroid Receptor Alpha (TRa), THRA (gene 7067) (UniProt P10827); assay: NVS_NR_hTRa_Antagonist: NovaScreen (NVS) Nuclear Receptor Binding Assay for human Thyroid Receptor Alpha Antagonism (TRa) (AID 2283362);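 note: activity is loss of signal relative to DMSO baseline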
# In short: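 AlphaLISA chemiluminescent immunoassay readout, taken 1 h post-dosing in a cell-free system with extracted protein. Activity was scored as signal loss against DMSO negative control, from duplicate single-concentration (25 uM) testing followed by concentration-response follow-up.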
# [16] = molecular target: Retinoic acid receptor alpha (Homo sapiens) (UniProt P10276); assay: NVS_NR_hRAR_Antagonist: NovaScreen (NVS) Nuclear Receptor Binding Assay for human Retinoic Acid Alpha Receptor Antagonism (RAR) (AID 2283358)
# Chain of Retinoic acid receptor alpha (Homo sapiens) (P10276 whole entry, looked up): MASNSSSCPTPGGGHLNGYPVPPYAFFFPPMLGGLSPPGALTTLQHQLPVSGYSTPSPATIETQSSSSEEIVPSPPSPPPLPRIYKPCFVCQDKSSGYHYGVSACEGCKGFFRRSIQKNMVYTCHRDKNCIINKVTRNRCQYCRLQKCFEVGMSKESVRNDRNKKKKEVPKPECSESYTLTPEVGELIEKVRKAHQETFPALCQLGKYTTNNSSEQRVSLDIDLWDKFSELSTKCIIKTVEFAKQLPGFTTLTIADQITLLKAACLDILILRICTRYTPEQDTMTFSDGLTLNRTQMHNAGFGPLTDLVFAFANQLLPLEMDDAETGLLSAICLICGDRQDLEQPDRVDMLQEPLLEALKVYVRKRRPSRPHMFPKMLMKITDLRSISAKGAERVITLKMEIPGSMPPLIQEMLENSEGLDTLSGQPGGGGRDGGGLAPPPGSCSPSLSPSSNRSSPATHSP
# In short: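 Cell-free TR-FRET binding assay with extracted human RARalpha in antagonist mode, read 2 h after dosing. Loss of signal was fitted relative to DMSO; the primary screen used 25 uM in duplicate, with concentration series on follow-up.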
smiles,measurement,setting,value
C[N+](C)(C)CC1CO1 (configuration not stated),outcome,[1],inactive
same,outcome,[2],inactive
same,outcome,[3],inactive
same,outcome,[4],inactive
same,outcome,[5],inactive
CCCCCCCCCCCCCN1CC(C)OC(C)C1 (configuration not stated),outcome,[1],inactive
same,outcome,[2],inactive
same,outcome,[4],inactive
same,outcome,[5],inactive
CC(C)COC(=O)c1ccccc1C(=O)OCC(C)C,outcome,[6],inactive
same,AC50,[1],46.5 µM (active)
same,AC50,[2],17.2 µM (active)
same,AC50,[4],31.1 µM (active)
same,AC50,[5],25.9 µM (active)
same,outcome,[7],inactive
N#CC(Br)Br,outcome,[6],inactive
same,outcome,[1],inactive
same,outcome,[4],inactive
same,outcome,[5],inactive
CNC(=O)Oc1cccc2c1OC(C)(C)C2,outcome,[1],inactive
same,outcome,[2],inactive
same,outcome,[8],inactive
same,outcome,[3],inactive
same,outcome,[4],inactive
same,outcome,[5],inactive
COc1cc(C=O)cc2c1[C@H](COC(N)=O)[C@]1(OC(C)=O)ON2C[C@H]2[C@@H]1N2C(C)=O,outcome,[1],inactive
CCC[CH2][Sn]([Cl])([CH2]CCC)[CH2]CCC,AC50,[9],3.05 µM (active)
same,AC50,[10],2.4 µM (active)
same,AC50,[11],7.19 µM (active)
same,outcome,[12],inactive
same,outcome,[1],inactive
same,outcome,[13],inactive
same,AC50,[7],0.0235 µM (active)
same,AC50,[14],2.92 µM (active)
Nc1ccc(Oc2ccc(N)cc2)cc1,outcome,[11],inactive
same,outcome,[5],inactive
same,outcome,[7],inactive
Clc1ccc(C(c2ccc(Cl)cc2)C(Cl)(Cl)Cl)cc1,AC50,[5],12.7 µM (active)
Nc1cc(Cl)cc(C(=O)O)c1Cl,outcome,[5],inactive
CC(C)(O)c1cnn2c(-c3ccc(F)c(-c4c(F)cccc4C#N)c3)cnc2n1,AC50,[8],31.7 µM (active)
same,outcome,[3],inactive
same,AC50,[5],95.8 µM (active)
Cc1cc(N=Nc2ccccc2C)ccc1N,AC50,[8],36 µM (active)
same,AC50,[3],67.5 µM (active)
same,AC50,[5],12.1 µM (active)
same,outcome,[7],inactive
same,outcome,[15],inactive
c1ccc(NNc2ccccc2)cc1,outcome,[5],inactive
same,outcome,[7],inactive
Clc1ccc(Cl)c(Cl)c1,outcome,[5],inactive
CC(C)(OOC(C)(C)c1ccccc1)c1ccccc1,AC50,[8],76.2 µM (active)
same,AC50,[3],71.1 µM (active)
same,AC50,[5],3.31 µM (active)
O=Cc1ccco1,outcome,[14],inactive
O=C(O)C1C2CCC(O2)C1C(=O)O (configuration not stated),outcome,[7],inactive
CCN(CC)N=O,outcome,[16],inactive
same,outcome,[7],inactive
